SMN2 splice up: qHTS Assay for Enhancers of SMN2 Splice Variant Expression; HEK293 SMN2-luciferase splicing reporter, luminescence, 30-36 h; 210,000 compounds, 2.8% hits; Potency, µM (doses to about 46.1 µM), for inactives: top-dose activity change, positive = activation, actives largely listed as activators; note: % of control where 0% means no effect; nearly all actives have a fitted effect of over 55% in size
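HEK293 cells carry an SMN2 […]–luciferase reporter in which exon 7 inclusion puts luciferase in frame. Cells were plated 10-12 h before compound addition, then incubated 30-36 h at 37C. ONE-Glo luminescence was read; sodium butyrate at 4.5 mM final served as control.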
ELG1 genotoxic: qHTS screen for small molecules that induce genotoxicity in human embryonic kidney (HEK293T) cells expressing luciferase-tagged ELG1 | HEK293T ELG1-luciferase reporter, luminescence, 16 h | AID 504466, 2011 | Potency, µM (highest dose often 46 µM), for inactives: top-dose activity change, positive = activation, hits mostly activators | 330,000 compounds, 1.3% hits; note: % of control where 0% means no effect; nearly all actives have a fitted effect of over 60% in size
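HEK293T cells expressing luciferase-tagged ELG1 were exposed to compound or DMSO vehicle for 16 hr at 37 °C and 5% CO2. Luciferase activity was then measured with ONE-Glo after 30 min at room temperature.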
NPC1 prom act: qHTS Assay for NPC1 Promoter Activators; Huh7 NPC1 promoter luciferase reporter, 24 h; Potency, µM (series often up to 9.22 µM), without a hit: at the top dose activation, most hits filed as activators; 320,000 compounds, 2.4% hits; AID 485313, 2010; note: % of control where 0% means no effect; nearly all actives have a fitted effect of over 60% in size
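Luciferase expression driven by the NPC1 promoter was measured in stably transfected Huh7 cells after a 24 h compound incubation, using a luciferase reagent and a luminescence read.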
FLuc modulator: qHTS profiling assay for firefly luciferase inhibitor/activator using purifed enzyme and Km concentrations of substrates (counterscreen for miR-21 project) | Luciferin 4-monooxygenase (Photinus pyralis), P08659 | purified FLuc, Km substrates, luminescence inhibition | Potency, µM (doses to about 57.5 µM), for inactives: top-dose activity change, negative = inhibition, usual class: inhibitors | 360,000 compounds, 6.9% hits | AID 588342, 2011;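 note: plate controls were vehicle for no effect and reference inhibitor for full effect; nearly all actives have a fitted effect of over 55% in size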
Target sequence (P08659 whole entry, looked up): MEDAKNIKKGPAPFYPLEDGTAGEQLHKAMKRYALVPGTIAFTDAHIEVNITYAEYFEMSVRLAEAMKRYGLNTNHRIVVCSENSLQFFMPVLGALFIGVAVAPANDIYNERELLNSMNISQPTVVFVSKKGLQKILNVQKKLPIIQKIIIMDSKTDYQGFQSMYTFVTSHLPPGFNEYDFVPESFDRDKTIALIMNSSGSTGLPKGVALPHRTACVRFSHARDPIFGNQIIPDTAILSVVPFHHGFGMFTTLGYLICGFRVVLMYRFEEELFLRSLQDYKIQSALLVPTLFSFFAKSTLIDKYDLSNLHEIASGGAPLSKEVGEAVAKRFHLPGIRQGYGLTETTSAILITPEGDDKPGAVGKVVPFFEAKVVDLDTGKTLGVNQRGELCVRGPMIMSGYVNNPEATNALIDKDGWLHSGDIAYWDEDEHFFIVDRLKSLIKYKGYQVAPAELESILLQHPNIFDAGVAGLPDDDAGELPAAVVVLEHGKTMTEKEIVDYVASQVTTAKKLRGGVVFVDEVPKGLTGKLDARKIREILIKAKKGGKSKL
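Biochemical qHTS of compounds, final roughly 60 µM downward over six points, against 10 nM purified firefly luciferase using Km concentrations of substrates (10 uM D-luciferin, 10 uM ATP) in Tris acetate pH 7.5 buffer; luminescence output.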
uPA surface inh: qHTS for Inhibitors of Cell Surface uPA Generation. cell surface uPA generation assay, qHTS. Potency, µM (series often up to 38.3 µM), for the others: at the highest dose activity change, negative = inhibition, hits mostly inhibitors. 330,000 compounds, 0.31% hits. AID 540303, 2011; active = well fitted inhibition curve with a large enough effect; inconclusive = small, poorly fitted or top-dose-only effect; inactive = no such curve, though single readings can be large or run the other way; tested in mouse RAW 264.7 cells; note: % is set by controls: 0 for no effect and ±100 for the full control effect; nearly all actives have a fitted effect of over 55% in size
Rab9 promoter act: qHTS Assay for Rab9 Promoter Activators; Huh7 Rab9 promoter-luciferase reporter, luminescence, 24 h; Potency, µM (top dose mostly 9.22 µM), inactives show top-dose activation, negative = inhibition, actives largely listed as activators; 320,000 compounds, 2.8% hits; AID 485297, 2010; note: % of control where 0% means no effect; nearly all actives have a fitted effect of over 60% in size
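Huh7 cells stably carrying a Rab9 promoter-luciferase reporter, 1500 cells per well in OP-MEM I with 10% FBS, treated with compound 24 hours at 37C. Luciferase activity read by luminescence after 10 minutes with Amplite reagent.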
The depositor's hits bear a star; ? = inconclusive; nt = no result shown; [ ] = dose if it differs, or a comment. In the library only some 7.3% were active in any assay of this set; here they are far more common. Unless noted, calls come from the whole dose curve; as a rule, active = well fitted curve in the direction sought with a large enough effect; inconclusive = small, poorly fitted or top-dose-only effect, or another doubt; inactive = no such curve, though single readings can be large; an effect the other way counts as inactive or inconclusive. Potency is the fitted concentration of half-maximal effect.

SMILES	SMN2 splice up	ELG1 genotoxic	NPC1 prom act	FLuc modulator	uPA surface inh	Rab9 promoter act
Cc1cc2nnc(SCc3ccc(F)cc3)n2c2ccccc12	-10%	nt	nt	-18%	nt	nt
C=C(C)CSc1nc2sc3c(c2c(=O)n1Cc1ccccc1)CC(C)(CC)OC3 (configuration not stated)	-21%	nt	nt	-7%	nt	nt
O=C(Nc1ccc(F)cc1F)c1cc2nc3c(c(C(F)(F)F)n2n1)CCCC3	17%	?	1.1µM*	0.6µM*	22%	0.56µM*
O=c1[nH]c(/C=C/c2ccccc2Cl)nc2ccccc12	nt	2.1µM*	?	0.85µM*	?	0.4µM*
O=C1N/C(=C/c2ccsc2)C(=O)N1c1ccccc1	29%	?	?	?	?	2.8µM*
O=C(N/N=C/c1cccc(NC(=O)c2ccc(Cl)cc2)c1)c1cccc(O)c1	nt	-3%	1.3µM*	1.9µM*	10%	2.8µM*
CCCCOc1ccc(-c2cn3ccccc3n2)cc1[N+](=O)[O-]	6.3µM*	?	?	2.1µM*	7.9µM*	2.8µM*
Cc1ccccc1/C=N/NC(=O)c1sccc1C	10µM*	18µM*	?	1.5µM*	0%	2.2µM*
CCn1c2ccccc2c2cc(NC(=O)COC(=O)c3ccc(NC(=O)CC#N)cc3)ccc21	nt	23µM*	-2%	14%	6%	-1%
COc1ccc(Cl)cc1NC(=O)CN(C)C(=O)c1cc2c(F)cccc2s1	nt	-4%	-3%	nt	6.3µM*	0%
COC(=O)c1ccc(NS(=O)(=O)N(C)C)cc1	21%	1%	0%	-2%	-2%	-11%
CCOc1ccc(C(=O)CSCCC(=O)O)cc1	1%	16%	-4%	6µM*	1%	-3%
C=CCn1c(SCC(=O)NC(N)=O)nnc1-c1cc2c(s1)CCC(CC)C2 (configuration not stated)	-30%	-1%	-4%	?	-3%	-1%
CN(C)c1ccc(/C=N/NC(=O)c2cc(=O)[nH]c3ccccc23)cc1	nt	5%	-3%	-13%	0%	-1%
CCN1CCN(Cc2ccc(NC(=O)c3cc(NC(=O)N4CCNC4=O)cc(OC)c3)cc2C(F)(F)F)CC1	nt	-19%	0%	-12%	-9%	-4%
Cc1cc(OCC(=O)N(C)C2CCCCC2)ccc1Cl	?	26%	0.35µM*	2.7µM*	4%	0.63µM*
COc1ccc(N2CC(NS(=O)(=O)c3cccs3)CC2=O)cc1 (configuration not stated)	nt	-2%	4%	3%	2%	-1%
N#Cc1c(N)nc(N)nc1Nc1ccc(Br)cc1	nt	9.2µM*	1.3µM*	6µM*	-4%	1.4µM*
CC(=O)c1sc(NC(=O)c2ccccc2F)nc1-c1ccccc1	11µM*	-17%	2.2µM*	12µM*	-6%	1.8µM*
CC1CCCN(Cc2c(O)ccc3c(=O)c(Oc4ccccc4Cl)c(C(F)(F)F)oc23)C1 (configuration not stated)	3%	nt	nt	9%	nt	nt
O=C(OCC(=O)c1ccc[nH]1)C1=COCCO1	nt	4%	-2%	-13%	5%	1%
O=C(/C=C/c1ccccc1)Nc1cccnc1	nt	?	2.2µM*	6.7µM*	?	2.2µM*
CCCCN(CC)CCCNC(=O)C1CCCN(c2ncnc3c2nc2n3CCCCC2)C1 (configuration not stated)	nt	nt	nt	0%	nt	nt
Fc1ccc(-c2nc3ccncc3[nH]2)cc1	10%	6%	23%	?	-1%	20%
COc1ccc2cc(C(=O)NC3CCCCC3)c(=O)oc2c1	8%	?	13%	?	10%	?
SMILES	SMN2 splice up	ELG1 genotoxic	NPC1 prom act	FLuc modulator	uPA surface inh	Rab9 promoter act
O=C1NC(c2ccccc2)=N/C1=C/c1ccco1	13µM*	?	3.5µM*	2.1µM*	-5%	3.2µM*
O=C(CSc1ncccn1)NC(=O)Nc1ccc2c(c1)OCCO2	8%	10%	2%	24µM*	9%	16%
O=C(Nc1cc(-c2nc3ccccc3s2)ccc1Cl)c1cc2ccccc2o1	4%	nt	nt	?	nt	nt
CCn1nc(C)c2c(-c3ccccc3)cc(=O)n(C(C)C(=O)Nc3ccc(OC)c(OC)c3)c21 (configuration not stated)	nt	nt	nt	-3%	nt	nt
Cc1cc(C(=O)O)ccc1-n1c(C)cc(/C=C(/C#N)C(=O)Nc2ccccc2)c1C	nt	-3%	-2%	?	3%	1%
Cc1ccc(OCc2ccc(Br)cc2)c([N+](=O)[O-])n1	10µM*	7.3µM*	2.2µM*	5.4µM*	nt	1µM*
COc1cc(NC(=O)c2ccc(N)nc2)cc(C(=O)Nc2cccc(C(F)(F)F)c2)c1	nt	7%	2%	7.6µM*	-10%	3%
CSc1ncc(C(=O)Nc2ccc(C(C)=O)cc2)c(C)n1	nt	6%	?	?	11%	?
O=C(CN1C(=O)COc2ccc(S(=O)(=O)N3CCOCC3)cc21)N1CCN(c2ccccc2F)CC1	0%	nt	nt	-1%	nt	nt
Cc1nc(NC(=S)NC(=O)c2cccs2)ccc1Br	?	?	6%	4.8µM*	0%	30%
Cc1cccc(-n2ncc3c(Nc4c(C)cc(C)cc4C)ncnc32)c1	nt	nt	nt	-9%	nt	nt
Cc1ccc(NC(=O)C2CCC(CNS(=O)(=O)c3cccs3)CC2)cc1C (configuration not stated)	nt	nt	nt	-10%	nt	nt
O=c1oc(Nc2cccc(Cl)c2)nc2ccccc12	11µM*	13µM*	2.8µM*	-25%	nt	0.79µM*
COc1ccc(-c2[nH]nc3nc(-c4cc(Br)ccc4OC)cc(C(=O)O)c23)cc1	nt	nt	nt	-19%	nt	nt
CCCS(=O)(=O)N1CC(=O)N(c2cccc(F)c2)C(C)(C(=O)NC2CCCCCC2)C1 (configuration not stated)	nt	nt	nt	0%	nt	nt
O=C(Nc1ccccc1N1CCOCC1)c1cccc(NS(=O)(=O)c2ccc(F)c(F)c2)c1	-7%	-7%	-4%	-13%	-2%	-4%
COC(=O)c1c(NC(=O)Cc2cccs2)sc2c1CCC(C)C2 (configuration not stated)	-1%	9%	21%	17µM*	6%	?
CS(=O)(=O)N(CC(=O)NCCc1ccccc1)c1cc(C(F)(F)F)ccc1Cl	17%	nt	nt	5%	nt	nt
COc1ccc2nc(NC(=O)C3COc4ccccc4O3)sc2c1 (configuration not stated)	13µM*	?	1.6µM*	3µM*	1%	3.2µM*
COc1ccc(CNC(=O)c2ccc(-c3ccccc3)cc2)cc1OC	-32%	2%	-4%	2%	1%	0%
